Shown are actives, neighbours in structure and some others; about 7.3% of the full set was active somewhere.
SMN2 splice enh = SMN2 splice variant enhancement; HEK293 SMN2-luciferase splicing reporter, luminescence, 30-36 h; Potency, µM (doses to about 46.1 µM), without a hit: at the highest dose activity change, positive = activation, actives largely listed as activators; actives 2.8% (n = 210,000); note: % of control where 0% means no effect; nearly all actives have a fitted effect of over 55% in size
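HEK293 cells carry an SMN2 minigene-luciferase reporter in which exon 7 inclusion puts luciferase in frame. Cells were seeded at 2000 cells/well, attached for 10-12 hours, then exposed to compounds for 30-36 hours at 37C before ONE-Glo luminescence.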
NPC1 promoter act = NPC1 promoter activation; AID 485313; Potency, µM (highest dose often 9.22 µM), for inactives: top-dose activation, most hits filed as activators; actives 2.4% (n = 320,000); Huh7 NPC1 promoter luciferase reporter, 24 h; note: % of control where 0% means no effect; nearly all actives have a fitted effect of over 60% in size
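Quantitative HTS used a cell-based reporter: Huh7 cells stably bearing the NPC1 promoter upstream of luciferase were treated with compounds for 24 h, and promoter activation was read as luminescence.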
ELG1 genotox = inducers of genotoxicity in HEK293T ELG1-luciferase cells; Potency, µM (titrated, usually from 46 µM), inactives show at the highest dose activity change, positive = activation, most hits filed as activators; HEK293T ELG1-luciferase reporter, luminescence, 16 h; actives 1.3% (n = 330,000); note: % of control where 0% means no effect; nearly all actives have a fitted effect of over 60% in size
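Quantitative HTS format in 1536-well plates. HEK293T ELG1-luciferase reporter cells receive test compound and are incubated 16 hr at 37 °C, 5% CO2; ONE-Glo added, 30 min room temperature, then luminescence read.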
FLuc modulator = inhibits or activates purified firefly luciferase, miR-21 counter-screen. actives 6.9% (n = 360,000). Potency, µM (titrated, usually from 57.5 µM), for the others: at the highest dose activity change, negative = inhibition, actives largely listed as inhibitors. purified FLuc, Km substrates, luminescence inhibition. P08659. AID 588342;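 note: plate controls were vehicle for no effect and reference inhibitor for full effect; nearly all actives have a fitted effect of over 55% in size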
Target sequence (P08659 whole entry, looked up): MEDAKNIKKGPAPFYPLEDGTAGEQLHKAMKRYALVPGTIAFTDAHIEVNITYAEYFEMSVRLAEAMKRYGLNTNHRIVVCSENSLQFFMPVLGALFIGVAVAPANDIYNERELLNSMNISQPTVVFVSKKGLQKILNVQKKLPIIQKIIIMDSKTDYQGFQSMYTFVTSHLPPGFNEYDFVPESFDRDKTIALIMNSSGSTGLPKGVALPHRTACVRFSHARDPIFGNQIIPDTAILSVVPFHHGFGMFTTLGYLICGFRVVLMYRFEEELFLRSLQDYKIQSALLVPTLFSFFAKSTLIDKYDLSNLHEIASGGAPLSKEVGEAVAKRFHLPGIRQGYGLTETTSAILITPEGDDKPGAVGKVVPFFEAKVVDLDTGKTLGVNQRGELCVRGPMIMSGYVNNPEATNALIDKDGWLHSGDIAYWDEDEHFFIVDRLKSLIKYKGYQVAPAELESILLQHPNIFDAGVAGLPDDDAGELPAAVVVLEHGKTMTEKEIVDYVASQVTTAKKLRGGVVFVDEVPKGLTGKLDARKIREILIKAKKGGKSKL
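Biochemical qHTS of compounds, final roughly 60 µM downward over six points, against 10 nM purified firefly luciferase using Km concentrations of substrates (10 uM D-luciferin, 10 uM ATP) in Tris acetate pH 7.5 buffer; luminescence output.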
KinaseGlo FLuc = counter-screen: inhibitors of Kinase-Glo firefly luciferase; Kinase-Glo luciferase, ATP luminescence, 8 min; Potency, µM (titrated, usually from 38.3 µM), for the others: top-dose activity change, negative = inhibition, actives largely listed as inhibitors; actives 0.28% (n = 200,000); note: % is set by controls: 0 for no effect and ±100 for the full control effect; nearly all actives have a fitted effect of over 60% in size
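Recombinant Kinase-Glo luciferase, 10 uM ATP (linear range), luciferin; imidazole pH 7.2 / KCl / MgCl2 / Tween / BSA buffer; 8 min RT; luminescence.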
Rab9 promoter act = Rab9 promoter activation. AID 485297. Potency, µM (titrated, usually from 9.22 µM), for inactives: at the top dose activation, negative = inhibition, hits mostly activators. actives 2.8% (n = 320,000). Huh7 Rab9 promoter-luciferase reporter, luminescence, 24 h; note: % of control where 0% means no effect; nearly all actives have a fitted effect of over 60% in size
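Huh7 cells stably carrying Rab9 promoter–luciferase reporter, plated 1500 cells/well, compound added after 2 h and incubated 24 h at 37 °C; luciferase luminescence then read after 10 min with detection reagent.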
Active calls of the source: *; ? = inconclusive; nt = no result shown; [ ] = dose if it differs, or a comment. Calls come from the whole dose curve; as a rule, active = well fitted curve in the direction sought with a large enough effect; inconclusive = small, poorly fitted or top-dose-only effect, or another doubt; inactive = no such curve, though single readings can be large; an effect the other way counts as inactive or inconclusive. Potency is the fitted concentration of half-maximal effect.

SMILES | SMN2 splice enh | NPC1 promoter act | ELG1 genotox | FLuc modulator | KinaseGlo FLuc | Rab9 promoter act
COC(=O)Cc1c(C)nc2nc(-c3ccccc3)[nH]n2c1=O | 24% | 8% | 7% | 17µM* | -6% | 2%
COc1cc(-c2nc3ccccn3c2/N=C/c2ccccc2)ccc1O | 9% | 2% | 12% | ? | 5% | -2%
Nc1nn(-c2ccccc2)c(N)c1N=Nc1ccccc1F | 3.5µM* | 0.56µM* | ? | 0.95µM* | -1% | 0.45µM*
CCOc1ccc(-c2cc(N3C(=O)Nc4ccccc4N3O)n[nH]2)cc1 | 4% | -2% | -3% | 6.7µM* | -1% | -3%
Oc1sc(C=Nc2ccccc2)c2ccccc12 | 8.9µM* | ? | ? | 6µM* | -14% | ?
O=C(N/N=C\c1cc([N+](=O)[O-])ccc1N1CCOCC1)c1ccccn1 | -11% | -2% | 10% | 3% | 1% | -5%
CCOC(=O)N1CCC(N2Cc3cccc(C(=O)Nc4ccc(OC)c(OC)c4)c3C2=O)CC1 | -1% | 8% | -12% | 15µM* | -4% | 5%
COc1ccc(-c2cc(=O)oc3c4c(ccc23)OCN(Cc2ccccc2)C4)cc1 | -9% | nt | nt | -2% | nt | nt
CC(C)NC(=O)CSc1nc2ccccc2c(=O)n1Cc1ccc(C(=O)NC(C)C)cc1 | nt | nt | nt | -1% | nt | nt
CNC(=O)/C(C#N)=C/c1cccc(Oc2ccccc2)c1 | nt | -4% | ? | 8.5µM* | nt | -3%
COc1ccc(NC(=S)N2CCCCC2c2cccnc2)cc1 (stereo unspecified) | nt | 1% | 0% | 17µM* | nt | -3%
Cc1c(N=Nc2ccc(O)cc2)c(=O)n(-c2ccccc2)n1C | 16% | 11% | 8% | -12% | -4% | 6%
COC(=O)C1C(=O)c2c([nH]c(C(=O)OCCOC(C)C)c2C)CC1C (stereo unspecified) | 1% | 27% | ? | 13µM* | -1% | ?
CCOC(=O)c1cccc(NC(=O)Nc2ccc(OCC)cc2)c1 | 10µM* | 1.8µM* | -17% | 2.7µM* | 1% | 2.8µM*
CCCCNC(=O)c1cc(-c2ccc(F)cc2)on1 | 25µM* | 3.5µM* | ? | 9.5µM* | 2% | 4µM*
Cc1c(OCc2nn[nH]n2)ccc2c3c(c(=O)oc12)CCCC3 | 6% | -4% | -3% | 21µM* | -1% | -10%
CSc1cccc(NC(=O)CC(c2ccc(F)cc2)N2Cc3ccccc3C2=O)c1 (stereo unspecified) | nt | nt | nt | -11% | nt | nt
COc1ccccc1N1CCN(c2nc3ccc(C(=O)c4ccccc4)cc3n3c(C)nnc23)CC1 | nt | nt | nt | 0% | nt | nt
COc1ccc(-n2ncc(C(=O)N3CCc4ccccc4C3)c2C2CCN(C(=O)OC(C)(C)C)CC2)cc1 | nt | nt | nt | 1% | nt | nt
S=C1CCC(c2ccc(Cl)cc2)=NN1c1ccccc1 | nt | 2% | -3% | -1% | nt | -1%
CC(=O)Nc1cccc(C(=O)Nc2ccccc2C(=O)O)c1 | 5% | -1% | -1% | 24µM* | -1% | 8%
COc1ccc(NC(=O)c2ccc3c(=O)n4nc(Nc5cccc(Cl)c5C)sc4nc3c2)cc1 | nt | nt | nt | -8% | nt | nt
COc1cc(CNc2ccc(NC(C)=O)cc2)ccc1OCc1ccccc1C | 15% | 13% | ? | 15µM* | 2% | ?
Cc1[nH]n(-c2ccccc2)c(=O)c1N=Nc1ccc2c(c1)OCO2 | 18µM* | ? | 9% | 6µM* | -1% | ?
CCc1cccc(C)c1NC(=O)c1cn2c3c(ccc(Cl)c3c1=O)OC(C)C2 (stereo unspecified) | nt | nt | nt | 11% | nt | nt
SMILES | SMN2 splice enh | NPC1 promoter act | ELG1 genotox | FLuc modulator | KinaseGlo FLuc | Rab9 promoter act
O=S(=O)(Nc1cccc(-c2ccc3nncn3n2)c1)c1cccc(F)c1 | nt | -5% | 13% | 5% | nt | -7%
CCn1nc(C)c(CCN(C)C(=O)Nc2cc(Cl)c(OC)cc2OC)c1C | nt | nt | nt | -1% | nt | nt
COCCn1c(C)cc(C(=O)COC(=O)c2cccc(O)c2)c1C | nt | ? | ? | 0.11µM* | nt | ?
CCOC(=O)N1N=C(c2ccc(OC)cc2)CC1(O)C(F)(F)F (stereo unspecified) | nt | 1.1µM* | ? | 3.4µM* | -9% | 0.89µM*
O=C(COc1cc(Cl)c(Cl)cc1Cl)Nc1cccc(O)c1 | nt | -1% | ? | 1.1µM* | nt | -3%
CCc1ccc(/C=C2/SC(=S)N(CCC(=O)Nc3ccc(C(=O)O)cc3)C2=O)cc1 | nt | 19% | -4% | 0.85µM* | nt | -6%
COc1ccc2ncc3c(-c4ccc(C)c(C)c4)nn(CC(=O)Nc4ccccc4)c3c2c1 | nt | nt | nt | -3% | nt | nt
COc1ccc(/C=C/C(=O)Nc2ccc(OC)nc2)cc1 | -10% | 6% | 2% | 7.6µM* | 3% | -2%
CCN(CC)c1ccc(NC(=O)CN2CCN(S(=O)(=O)c3ccc(C(C)C)cc3)CC2)cc1 | nt | nt | nt | -9% | nt | nt
C=CCn1c(=NC(=O)c2cccc(N3C(=O)CCC3=O)c2)sc2cccc(OC)c21 | nt | 1% | -8% | ? | nt | -3%
NC(=S)NN=Cc1ccc(-c2ccc(S(=O)(=O)Nc3ncccn3)cc2)o1 | nt | nt | 2% | nt | nt | nt
COC(=O)c1cccc(NC(=O)Cc2nc(-c3ccccc3)sc2-c2ccc(C)cc2)c1 | 5% | -7% | -3% | -1% | 1% | 6%
COc1ccc(-c2cc(-c3c(O)c(OC)c4occc4c3OC)[nH]n2)cc1 | -35% | -1% | -2% | 17µM* | 0% | 3%
CCC(CC)C(=O)Nc1nnc(SCc2cc(=O)c3ccccc3[nH]2)s1 | nt | nt | nt | -8% | nt | nt
Cc1oc(C(C)(C)C)cc1C(=O)Nc1ccc2c(c1)OCO2 | nt | 22% | -2% | ? | nt | 19%
COc1cc(C(=O)N/N=c2/sc3ccccc3n2C)cc(OC)c1OC | -67%[1.84 µM] | 5% | 3% | 0% | 0% | 5%
O=C(NCc1cccs1)c1ccc(Cn2c(SCc3cccc(F)c3)nc3cccnc32)cc1 | nt | nt | nt | -13% | nt | nt
CCOc1ccc2nc(NC(=O)C3=NNC(=O)CC3)sc2c1 | ? | 20% | 14% | ? | 2% | ?
O=C(N/N=C/c1c[nH]c2ccccc12)c1cc(-c2ccccc2)n[nH]1 | 2% | -1% | -4% | 12µM* | -2% | 0%
COc1ccc(C(=O)Nc2ccccc2C(=O)NC(Cc2ccc(O)cc2)C(=O)NNC(=O)c2ccccc2)cc1 (stereo unspecified) | 22% | -1% | -5% | 4.8µM* | -2% | 0%

Screening results (PubChem)
